Measured values taken from ChEMBL document CHEMBL3433997, “St. Jude Leishmania screening dataset” (2016).

How the values were obtained:
Type in all cases: functional
[1] = target: Solute carrier family 2, facilitated glucose transporter member 1 (Homo sapiens) (UniProt P11166); assay: ST_JUDE_LEISH: Cytotoxicity at 2uM final concentration against transgenic Leishmania Mexicana promastigotes LmGLUT1 that are glucose transport deficient and complemented with the human glucose transporter GLUT1. Activity is measured by DNA content using SYBR green in vitro
Solute carrier family 2, facilitated glucose transporter member 1 (Homo sapiens), sequence (P11166 whole entry): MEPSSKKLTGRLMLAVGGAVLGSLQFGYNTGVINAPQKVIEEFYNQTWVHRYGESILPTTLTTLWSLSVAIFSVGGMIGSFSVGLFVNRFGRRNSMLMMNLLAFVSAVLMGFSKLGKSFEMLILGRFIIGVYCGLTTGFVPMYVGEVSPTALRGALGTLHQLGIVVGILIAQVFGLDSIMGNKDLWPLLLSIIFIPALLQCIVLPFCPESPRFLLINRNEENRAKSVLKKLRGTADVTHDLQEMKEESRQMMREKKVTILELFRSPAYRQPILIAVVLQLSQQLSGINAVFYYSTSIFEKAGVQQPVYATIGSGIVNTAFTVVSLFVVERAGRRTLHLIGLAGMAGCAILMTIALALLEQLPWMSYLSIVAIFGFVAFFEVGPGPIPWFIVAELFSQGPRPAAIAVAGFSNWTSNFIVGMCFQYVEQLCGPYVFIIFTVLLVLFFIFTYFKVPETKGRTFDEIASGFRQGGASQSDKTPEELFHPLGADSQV

[2] = target: Hexose transporter 1 (Plasmodium falciparum) (UniProt O97467); assay: ST_JUDE_LEISH: Cytotoxicity at 2uM final concentration against transgenic Leishmania Mexicana promastigotes LmPfHT that are glucose transport deficient and complemented with the Plasmodium falciparum hexose transporter. Activity is measured by DNA content using SYBR green in vitro
[3] = target: Glucose transporter (Leishmania mexicana) (UniProt O61059); assay: ST_JUDE_LEISH: Cytotoxicity at 2uM final concentration against transgenic Leishmania Mexicana promastigotes LmGT2 that are glucose transport deficient and complemented with the L. Mexicana glucose transporter 2. Activity is measured by DNA content using SYBR green in vitro

SMILES: COc1cc2ncnc(Nc3ccc4nc(-c5ccccc5)[nH]c4c3)c2cc1OC
- inhibition [1]: 4.22%
- inhibition [2]: 3.9%
- inhibition [3]: 2%

SMILES: O=C(Nc1cccnc1)c1cn(-c2ccccc2)nc1-c1cccs1
- inhibition [1]: 3.18%
- inhibition [2]: 1.81%
- inhibition [3]: -1.31%

SMILES: CCCCCCCN1CCC(NC(=O)Nc2ccnc3ccc(OC)cc23)C(CO)C1 (stereo unspecified)
- inhibition [1]: -0.96%
- inhibition [2]: -1.62%
- inhibition [3]: -3.37%

SMILES: CCN(c1ccccc1)S(=O)(=O)c1ccc(NC(=O)c2cc(-c3cc(C)ccc3O)n[nH]2)cc1
- inhibition [1]: -1.82%
- inhibition [2]: 5.38%
- inhibition [3]: -1.84%

SMILES: COc1ccc(CCNCCCCCCNCCc2ccc(Cl)c3ccccc23)cc1OC
- inhibition [1]: 0.11%
- inhibition [2]: 0.21%
- inhibition [3]: 2.66%

SMILES: c1cc(CN2CCCCC2)cc(-c2cccc(-c3nc4ccccc4[nH]3)c2)c1
- inhibition [1]: 1.27%
- inhibition [2]: 2.94%
- inhibition [3]: -0.15%

SMILES: Cc1ccc(-n2cc(CNCCCn3ccnc3)c(-c3cccc(C)c3)n2)cc1
- inhibition [1]: 4.3%
- inhibition [2]: 6.62%
- inhibition [3]: 3.71%

SMILES: CN1CCN(Cc2nc(-c3ccc4c(Nc5ccc(Oc6ccccc6)cc5)ccnc4c3)cs2)CC1
- inhibition [1]: 2.66%
- inhibition [2]: 2.64%
- inhibition [3]: 1.74%

SMILES: Cc1ccc(C2CC(c3cccs3)=NN2C(=O)c2ccc(Br)o2)cc1 (stereo unspecified)
- inhibition [1]: 3.24%
- inhibition [2]: 1.47%
- inhibition [3]: 2.89%

SMILES: COc1ccc2nccc([C@@H](O)CN3CCC(NCc4nc5c(OCc6ccccc6)cccc5[nH]4)CC3)c2c1
- inhibition [1]: 4.97%
- inhibition [2]: 3.37%
- inhibition [3]: 4.99%

SMILES: COc1cc(Cc2cnc(NCCN3CCNCC3)nc2N)ccc1OCc1ccc(C(F)(F)F)cc1
- inhibition [1]: 3.49%
- inhibition [2]: 4.49%
- inhibition [3]: 6.93%

SMILES: O=C(NC1CCN(Cc2ccccc2)CC1)c1ccc(-c2nc3cc(Cl)c(F)cc3[nH]2)s1
- inhibition [1]: 3.32%
- inhibition [2]: 3.3%
- inhibition [3]: 4.27%

SMILES: Cc1nc2nc(N)nc(N)c2c(C)c1Cc1ccc([N+](=O)[O-])cc1
- inhibition [1]: 5.73%
- inhibition [2]: 3.25%
- inhibition [3]: -0.24%

SMILES: COc1ccc(C(=O)Nc2cc(Cl)c3c(c2)C2CCCN2CC3)cc1C(F)(F)F (stereo unspecified)
- inhibition [1]: 3.22%
- inhibition [2]: 2.02%
- inhibition [3]: -1.06%

SMILES: CN1CCN(CCCSc2ccc3c(c2)ncn3-c2cc(OCc3ccccc3C(F)(F)F)c(C(N)=O)s2)CC1
- inhibition [1]: 8.47%
- inhibition [2]: 11.1%
- inhibition [3]: 0.97%

SMILES: CN(C)CCCN1CCN(C(=O)c2cccc(-c3noc(C(F)(F)F)n3)c2)CC1
- inhibition [1]: 2.61%
- inhibition [2]: 3.52%
- inhibition [3]: 3.7%

SMILES: Cc1cc(N[C@@H](CC(C)C)C(=O)NCCc2ccccc2)nc(NCC2CCCCC2)n1
- inhibition [1]: 6.58%
- inhibition [2]: 6.23%
- inhibition [3]: 3.37%
